# Results published in PubChem BioAssay AID602230 (The Scripps Research Institute Molecular Screening Center, 2012).
# The whole screen tested about 1,400 compounds, of which about 450 (32%) were called active. Only a sample is shown. A number with no mark means an inactive call. Rule as the data show it: active = inhibition above about 16%; inactive = the rest.
# Target: Lon protease (Escherichia coli (strain K12)) (UniProt P0A9M0)
# Assay: inhibition of eLon from E. coli – biochemical, fluorescence polarization, confirmation (AID 602230);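 also: 0% = enzyme with probe and DMSO and 100% = no enzyme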
# Settings: purified E. coli Lon, at 7.94 µM, active compounds read high
# Lon protease (Escherichia coli (strain K12)), sequence (P0A9M0 whole entry, looked up): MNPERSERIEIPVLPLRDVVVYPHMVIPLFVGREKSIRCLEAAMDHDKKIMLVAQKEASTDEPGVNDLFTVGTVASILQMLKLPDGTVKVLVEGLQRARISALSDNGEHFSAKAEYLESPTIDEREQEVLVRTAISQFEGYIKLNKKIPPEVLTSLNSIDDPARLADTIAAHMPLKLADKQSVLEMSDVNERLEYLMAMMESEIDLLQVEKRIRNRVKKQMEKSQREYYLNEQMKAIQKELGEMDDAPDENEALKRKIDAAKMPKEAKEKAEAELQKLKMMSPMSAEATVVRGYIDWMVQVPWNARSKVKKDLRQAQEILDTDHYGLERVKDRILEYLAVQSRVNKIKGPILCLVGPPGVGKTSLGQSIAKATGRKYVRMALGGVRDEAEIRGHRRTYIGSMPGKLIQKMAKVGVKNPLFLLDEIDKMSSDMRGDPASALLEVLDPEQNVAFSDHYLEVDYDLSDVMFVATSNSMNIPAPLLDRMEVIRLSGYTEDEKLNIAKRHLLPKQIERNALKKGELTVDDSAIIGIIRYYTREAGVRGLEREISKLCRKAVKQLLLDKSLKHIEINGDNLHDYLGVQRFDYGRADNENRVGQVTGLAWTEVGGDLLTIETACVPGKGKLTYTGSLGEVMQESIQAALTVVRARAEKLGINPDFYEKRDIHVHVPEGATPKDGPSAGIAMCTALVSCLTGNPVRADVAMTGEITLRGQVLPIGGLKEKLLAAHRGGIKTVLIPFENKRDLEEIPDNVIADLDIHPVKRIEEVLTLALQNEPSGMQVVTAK
row,SMILES,inhibition
1,CC1(C)OC(=O)C(=CNC(CO)C(=O)O)C(=O)O1 (stereo unspecified),-19.2%
2,COc1ccc2[nH]c(C)c(CCN(Cc3cccs3)C(=S)Nc3ccccc3OC)c2c1,3.35%
3,COc1ccc(-c2nc(CS(=O)CC(=O)NCc3ccccn3)c(C)o2)cc1 (stereo unspecified),64.8% (active)
4,Cc1cccn2c(=O)c3cc(C#N)c(=NC(=O)c4cccnc4)n(CC4CCCO4)c3nc12 (stereo unspecified),-2.72%
5,O=C(COC(=O)C12CC3CC(CC(O)(C3)C1)C2)NC12CC3CC(CC(C3)C1)C2,-2.17%
6,COc1ccc(Nc2nc(-c3cccnc3)nc3ccccc23)cn1,39.8% (active)
7,Cc1coc2c(O)cc3c(c12)OC1(N2CCCCC2)C(=O)NCCCC31 (stereo unspecified),6.1%
8,COc1ccc(CC(=O)Nc2ccc(-c3nnc(-c4ccccc4)o3)cc2)cc1,-10.3%
9,Oc1ccc(N=Cc2sc3ccccc3c2Cl)cc1,-21.5%
10,COc1ccccc1-c1cc2nc(NCc3cccc(Cl)c3)ccn2n1,2.95%
11,COc1ncnc2c1N=C1CC(C)(C)CC(N)=C1S2,111% (active)
12,O=C(COC(=O)Cn1cnc2ccccc21)Nc1cccc2c1C(=O)c1ccccc1C2=O,79.2% (active)
13,Cc1ccc(S(=O)(=O)CCC(=O)OCc2ccccc2)cc1,-7.16%
14,Clc1ccccc1CSc1nnc(-c2ccco2)c(-c2ccco2)n1,-6.52%
15,COCCn1c(N)c(NCc2ccccc2)c(=O)[nH]c1=O,7.51%
16,COc1ccc(S(=O)(=O)N2CCOCC2)cc1NC(=O)Cc1c(F)cccc1Cl,-1.93%
17,Cc1cccc(N2CCC(NCc3c(C(=O)N4CCCCC4)nc4c(C)cccn34)CC2)c1,-4.25%
18,Nc1ccc2nc3c(=O)[nH]c(=S)[nH]c3nc2c1,198% (active)
19,CCOC(=O)N1CCC(NC(=O)Cc2cn(C)c3ccccc23)CC1,-16.7%
20,O=C(COC(=O)CCc1c[nH]c(=O)[nH]1)Nc1ccccc1Cl,51.4% (active)
21,O=C(COC(=O)c1ccccc1C(=O)N1CCN(c2ccccc2)CC1)NCc1ccccc1,5.02%
22,COc1cc(C(=O)NCc2ccc3c(c2)cc(C)n3C)cc(OC)c1OC,-12.4%
23,COCCOC(=O)c1sc(=S)n(CCOC)c1N,27.9% (active)
24,COc1ccc(-c2onc3ccc(C(C)=O)cc23)cc1,182% (active)

row,SMILES,inhibition
1,CC1=NN(C(=O)CCc2ccccc2O)C(O)(C(F)(F)F)C1 (stereo unspecified),9.05%
2,CC/C(C)=N/Nc1nc2sc3c(c2c(=O)[nH]1)CC(C)(C)OC3,15.3%
3,NC(=O)c1ccc(NC(=O)COC(=O)c2c3c(nc4ccccc24)/C(=C\c2ccc4c(c2)OCO4)CCC3)cc1,-8.01%
4,CN(C)Cc1c(C(=O)N/N=C/c2ccccc2OCc2ccc(F)cc2)nnn1-c1nonc1N,4.47%
5,CNS(=O)(=O)c1ccc2c(c1)[nH]c(=S)n2C,4.74%
6,COc1ccc(C(=O)NC(C)CCc2ccccc2)c(OC)c1 (stereo unspecified),-4.57%
7,Cc1ccn2cc(-c3nonc3C)cc2c1,5.46%
8,N#CC1=C(N)OC2=C(C(=O)CCC2)C1C1CC=CCC1 (stereo unspecified),2.64%
9,CC(=O)NC(=S)Nc1ccc(NC(=S)NC(=O)c2ccc([N+](=O)[O-])cc2)cc1,-6.29%
10,Cc1cc(Br)cn2c(Cc3ccsc3)c(-c3ccc(C#N)cc3)nc12,45.3% (active)
11,Cc1ccc2nc3c(cc(C(=O)NCCc4ccccc4)c(=N)n3CC3CCCO3)c(=O)n2c1 (stereo unspecified),3.71%
12,COc1ccc(OC)c(NC(=O)Cc2cccs2)c1,-9.37%
13,CC(C(=O)NC1CCCC1)N1CCN(S(=O)(=O)c2ccccc2Cl)CC1 (stereo unspecified),-0.03%
14,COc1ccc(Nc2ccc([N+](=O)[O-])cn2)cn1,-45.8%
15,c1ccc(C(=NNc2nc3ccccc3s2)c2ccccn2)cc1,134% (active)
16,Oc1ccc2ccccc2c1N=Nc1nccs1,3.97%
17,COc1ccc(C2c3ccc(O)cc3Oc3ncn(CCCO)c(=N)c32)cc1OC (stereo unspecified),-7.63%
18,CCCC(O)(CCC)C(=O)NN(C(=O)CCl)c1cccc(C)c1,-3.35%
19,COc1ccc(C2=CC(c3cccc(OC)c3)n3nnnc3N2)cc1 (stereo unspecified),17% (active)
20,Cc1ccccc1Nc1nc(N)nc(CN2CCN(c3ccccn3)CC2)n1,3.69%
21,CCOCCN(C=O)c1cccc(OC)c1,-7.16%
22,Cc1ccc2c(c1)nnc1nnc(SCC(=O)O)n12,33.8% (active)
23,O=C1c2cccc3c([N+](=O)[O-])ccc(c23)C(=O)N1CC1CCCO1 (stereo unspecified),34.9% (active)
24,O=C(CN1CCCSc2ccccc21)N1CCN(S(=O)(=O)c2cccc(F)c2)CC1,40.1% (active)

row,SMILES,inhibition
1,O=C1C2C3C=CC(C4CC34)C2C(=O)N1/N=C/c1ccc(-c2ccccc2[N+](=O)[O-])o1 (stereo unspecified),1.11%
2,COC(=O)C[n+]1cccc2ccccc21,116% (active)
3,O=C1c2ccccc2C(=O)c2c1cccc2N1CCN(CCO)CC1,27.1% (active)
4,CCc1ccc(NC(=O)C(=O)N/N=C(\C)CC(=O)NCCOC)cc1,-6.81%
5,CCN(CC)CCCNC(=O)c1cn(C)c2ccc(S(=O)(=O)N(C)C3CCCCC3)cc2c1=O,-0.99%
6,O=S(=O)([N-]c1nc2ccccc2nc1-[n+]1ccc(Cc2ccccc2)cc1)c1ccc(Br)s1,-2.35%
7,CN1c2ccc(C=O)c3c(C=O)ccc(c23)N(C)C1(C)C,68.6% (active)
8,COc1cc([C@H](Cc2ccccc2)NC(C)=O)oc(=O)c1,28.5% (active)
9,Cc1cccc(C)c1N1CCN(S(=O)(=O)N2CCOCC2)CC1,-4.84%
10,COc1ccc(N2CCN(C3CCCCC3NS(=O)(=O)c3ccccc3)CC2)cc1 (stereo unspecified),-0.98%
11,Cc1cc2nc3c(=O)n(Cc4ccccc4)c(=O)[nH]c3nc2cc1N,153% (active)
12,COc1ccc(C(=O)NCc2nnc(SCCOc3ccccc3)n2C)cc1,-3.94%
13,CCCN(CCC)C(=O)C1c2ccccc2Oc2ccccc21,-11.4%
14,Cc1ccc(NC(=O)Cc2nnc(SCC(=O)Nc3nncs3)n2C)cc1,-64.9%
15,COc1cccc2sc(N(CCCN(C)C)C(=O)CCS(=O)(=O)c3ccccc3)nc12,7.07%
16,COCCNC(=O)Nc1ccc2nc(-c3ccco3)c(-c3ccco3)nc2c1,23.4% (active)
17,Nc1ccccc1/C=N\N=C/c1ccccc1N,8.46%
18,CCCSc1ccc([C@H]2N[C@@](Cc3ccccc3)(C(=O)OC)[C@H]3C(=O)N(C)C(=O)[C@@H]23)cc1,-4.5%
19,O=C1C=C(NCCNc2c(F)c(F)c(CO)c(F)c2F)CCC1,-15.4%
20,NS(=O)(=O)c1ccc(NC(=O)COC(=O)c2c3c(nc4ccccc24)/C(=C\c2ccc4c(c2)OCO4)CCC3)cc1,4.57%
21,CCCCOCCCNC(=O)C[C@@H]1C[C@@]2(C(=O)OC)CCCCC=C2N(CCC2=CCCCC2)C1=O,9.11%
22,CCCn1c(SCC(=O)Nc2c(C)cccc2C)nnc1C(C)C,-13.9%
23,O=C(C1=C(O)C(=O)N(c2ncccn2)C1c1cccs1)c1ccco1 (stereo unspecified),7.23%
